Several values for one entry are separate records, joined by “and”; a condition that tells them apart may be missing. Equal entries are not always repeated.
What was measured:
Assay type in all cases: functional
Plasmodium falciparum [1] = experiment: GSK_TCMDC: Inhibition of Plasmodium falciparum 3D7 in whole red blood cells, using parasite LDH activity as an index of growth. Test compounds present at 2uM
Plasmodium falciparum [2] = experiment: GSK_TCMDC: Inhibition of Plasmodium falciparum Dd2 in whole red blood cells, using parasite LDH activity as an index of growth. Test compounds present at 2uM
HepG2 = experiment: GSK_TCMDC: Percent inhibition of human HepG2 cell line. Test compounds present at 10uM.

SMILES	Inhibition (Plasmodium falciparum [1])	Inhibition (Plasmodium falciparum [2])	Inhibition (HepG2)
O=C(/C=C/c1ccccc1Cl)NC1CCC(CN2CCC(c3c[nH]c4ccccc34)CC2)CC1 (configuration not stated)	100% and 99%	51% and 35%	33% and 41%
CC[C@H]1CN2CC[C@H]1C[C@@H]2[C@@H](O)c1ccnc2ccc(OC)cc12.Cl	100%	95%	0%
O=C(Nc1ccc(CN2CCC(c3c[nH]c4ccc(O)cc34)CC2)cc1)c1ccc(-c2ccccc2)cc1	100%	100%	33%
CC(Cc1ccc(SC(C)C)cc1)NCC(O)c1cccc(Cl)c1.Cl (configuration not stated)	99%	97%	5%
CCCCn1c(C)c(C(=O)OCC)c2cc(OC(C)=O)c(Br)cc21	98%	79%	0%
Br.CC[C@H]1CN2CC[C@H]1C[C@H]2[C@H](O)c1ccnc2ccc(C#N)cc12	100%	55%	0%
CC[C@H]1CN2CC[C@@H]1C[C@H]2[C@H](O)c1cc(N2CCC(CO)CC2)nc2ccc(OC)cc12	99%	99%	4%
COc1ccc(O)c(CN2CCN(c3cc(C)ccc3C)CC2)c1	90%	86%	7%
CC[C@H]1CN2CC[C@H]1C[C@@H]2[C@@H](OC(=O)c1ccc(Cl)cc1)c1ccnc2ccc(OC)cc12	89%	0%	0%
CCN(CC)CCOC(=O)C(OC)(c1ccccc1)c1ccccc1	97%	6%	0%
O=C1NCN(c2ccc(O)cc2)C12CCN(CCCC(c1ccc(F)cc1)c1ccc(F)cc1)CC2	94%	34%	20%
O=C1Nc2cccc3c2C1(CCCCN1CC=C(c2c[nH]c4ncccc24)CC1)CCC3 (configuration not stated)	92%	80%	11%
CC(=O)C1(c2ccccc2)CCN(CCC2(c3ccc(Cl)c(Cl)c3)CN(C(=O)C3CCCCC3)CCO2)CC1 (configuration not stated)	100%	99%	3%
S=C(NCC1CCCCC1)NC1CCC(CN2CCC(c3c[nH]c4ccccc34)CC2)CC1 (configuration not stated)	88%	10%	29%
C=C[C@H]1CN2CC[C@H]1C[C@H]2[C@H](OS(=O)(=O)O)c1ccnc2ccccc12	99%	15%	8%
CC[C@H]1CN2CC[C@H]1C[C@H]2[C@H](O)c1cc(-c2ccc(F)cc2)nc2ccc(OC)cc12.Cl	99%	98%	34%
Cn1nc(-c2ccc(S(=O)(=O)NC3CCC(CN4CCC(c5c[nH]c6ccccc56)CC4)CC3)s2)cc1C(F)(F)F (configuration not stated)	96% and 98%	24% and 29%	35% and 38%
CC(Cc1ccc(NC(=O)[C@@H](C)NCCc2cccc(Cl)c2)cc1)NCCc1cccc(Cl)c1.Cl (some centres not stated)	99%	54%	99%
COc1cc2c(c(OC)c1OC)C[C@H]1c3c(cc4c(c3-2)OCO4)CCN1C	84%	30%	7%
O=C(/C=C/c1cc(F)cc(C(F)(F)F)c1)N1CCC(CN2CCC(c3c[nH]c4ccccc34)CC2)CC1	100%	74%	32%

SMILES	Inhibition (Plasmodium falciparum [1])	Inhibition (Plasmodium falciparum [2])	Inhibition (HepG2)
NCc1cccc(-c2cccc(CN(C(=O)Nc3ccccc3)C3CCN(Cc4ccccc4)CC3)c2)c1.O=C(O)C(F)(F)F	99%	8%	3%
CC(=O)N(Cc1cccc(-c2cccc(CNCc3ccc4c(c3)OCO4)c2)c1)C1CCN(Cc2ccccc2)CC1.O=C(O)C(F)(F)F	95%	21%	16%
Br.Cc1ccccc1C1=CCN(CCCN2c3ccccc3Sc3ccc(Cl)cc32)CC1	90%	30%	14%
CC(Cc1ccc(S(=O)(=O)N(C(C)C)C(C)C)cc1)NCC(O)c1cccc(C(F)(F)F)c1.Cl (configuration not stated)	96%	93%	21%
O=C(C=Cc1ccccc1C(F)(F)F)NC1CCC(CN2CCC(c3c[nH]c4ccccc34)CC2)CC1 (configuration not stated)	100%	90% and 47%	47% and 73%
COc1ccc(CN2CCN(CCOC(c3ccccc3)c3ccccc3)CC2)c(O)c1	96%	84%	19%
COC(=O)c1ccc(CC(C)NCC(O)c2ccc(Cl)c(Cl)c2)cc1 (configuration not stated)	87%	33%	0%
COc1cccc(CC(C)NCC(O)c2cccc(Cl)c2)c1.Cl (configuration not stated)	85%	76%	7%
O=C(/C=C/c1ccc2ccccc2c1)NC1CCC(CN2CCC(c3c[nH]c4ccccc34)CC2)CC1 (configuration not stated)	100%	88%	28%
CC[C@H]1CN2CC[C@H]1C[C@@H]2[C@H](O)c1ccnc2ccc(O)cc12	94%	0%	0%
CCN(Cc1ccccc1)CC(O)c1ccc(Cl)c(Cl)c1.Cl (configuration not stated)	96%	71%	2%
COc1cc(C=CC(=O)N2CCC(CN3CCC(c4c[nH]c5ccccc45)CC3)CC2)ccc1O	82%	25%	11%
COc1cccc(CN2CCC(CCOC(c3ccccc3)c3ccccc3)CC2)c1O	97%	99%	33%
CCCCCc1cc(O)c2c(c1)OC(C)(C)CC2C1=CCN(Cc2cccnc2)CC1.Cl.O (configuration not stated)	97%	97%	15%
O=C(/C=C/c1ccc(Cl)c(Cl)c1)N1CCC(CN2CCC(c3c(-c4ccc(F)cc4)[nH]c4ccccc34)CC2)CC1	100%	98%	19%
O=C(NC1CCC(CN2CCC(c3c[nH]c4ccccc34)CC2)CC1)c1cc2cccc([N+](=O)[O-])c2[nH]1 (configuration not stated)	100%	100%	36%
COc1cccc(C=CC(=O)NC2CCC(CN3CCC(c4c[nH]c5ccccc45)CC3)CC2)c1OC (configuration not stated)	100%	40%	37%
CC(C)CNCc1cccc(-c2cccc(CN(C(=O)c3cccs3)C3CCN(Cc4ccccc4)CC3)c2)c1.O=C(O)C(F)(F)F	90%	36%	14%
Oc1ccccc1CNCC(O)c1cc(C(F)(F)F)cc(C(F)(F)F)c1 (configuration not stated)	99%	100%	15%
COc1ccc(CN2CCN(CCOC(c3ccccc3)c3ccc(Cl)cc3)CC2)c(O)c1 (configuration not stated)	99%	98%	12%

SMILES	Inhibition (Plasmodium falciparum [1])	Inhibition (Plasmodium falciparum [2])	Inhibition (HepG2)
CN1CC=C(c2c[nH]c3ccc(-c4ccccc4)cc23)CC1	93%	60%	14%
O=C(/C=C/c1ccccc1Cl)NC1CCC(CN2C3CCC2CC(c2c[nH]c4ccccc24)C3)CC1 (configuration not stated)	100%	98%	56%
CC[C@H]1CN2CC[C@H]1C[C@H]2[C@H](O)c1cc(/C=C/c2ccc(F)cc2)nc2ccc(OC)cc12.Cl	99%	99%	55%
CC[C@H]1CN2CC[C@@H]1C[C@H]2[C@H](O)c1cc(-c2cc(Cl)cc(Cl)c2)nc2ccc(OC)cc12	99%	97%	0%
COc1ccc(C=CC(=O)N2CCC(CN3CCC(c4c[nH]c5ccccc45)CC3)CC2)cc1OC	94%	4%	20%
CCCCC/C=C/C(=O)NC1CCC(CN2CCC(c3c[nH]c4ccccc34)CC2)CC1 (configuration not stated)	87%	11%	19%
Cc1cc(NC(=O)[C@@H](Nc2ccc(C#N)c3ccccc23)C2CCCCC2)ccc1F.O=C(O)C(F)(F)F	95%	83%	10%
C[C@@H](CC1CCCCC1)NCc1ccccc1O	98%	67%	9%
CC(Cc1ccc([N+](=O)[O-])cc1)NCC(O)c1cccc(C(F)(F)F)c1 (configuration not stated)	98%	92%	0%
COC(=O)c1ccc(CC(C)NCC(O)c2cccc(Cl)c2Cl)cc1.Cl (configuration not stated)	98%	98%	0%
CCN(CC)CCN1C(=O)C(O)(c2ccccc2Cl)c2c1cc(C#N)cc2C(F)(F)F (configuration not stated)	88%	19%	21%
O=C(NC1CCC(N2CCC3(CC2)C(=O)NCN3c2ccccc2)CC1)c1cc2ccccc2[nH]1 (configuration not stated)	98%	40%	0%
Cc1cc(-c2ncc[nH]2)ccc1-c1ccc(C(=O)N2CCc3cc4c(cc32)C2(CCN(C)CC2)CO4)cc1.Cl	100%	98%	32%
Cc1ccc(CC(C)NCC(O)c2cccc(C(F)(F)F)c2)c(C)c1.Cl (configuration not stated)	99%	99%	3%
O=C(/C=C/c1ccc(Cl)c(Cl)c1)NCc1ccc(CN2CCC(c3c[nH]c4ccccc34)CC2)cc1	100%	86%	59%
CC(C)CNCc1ccc(-c2cccc(CN(C(=O)NC3CCCCC3)C3CCN(Cc4ccccc4)CC3)c2)cc1.O=C(O)C(F)(F)F	98%	88%	20%
COc1ccc(C[C@H]2NC[C@H](O)[C@H]2OC(C)=O)cc1 [ANISOMYCIN]	100%	98%	39%
COc1cccc(/C=C/C(=O)NC2CCC(CN3CCC(c4c[nH]c5ccccc45)CC3)CC2)c1 (configuration not stated)	100% and 94%	26% and 38%	30% and 19%
COc1ccc(C=CC(=O)NC2CCC(CN3CCC(c4c[nH]c5ccccc45)CC3)CC2)cc1 (configuration not stated)	100%	61% and 60%	13% and 30%
